Test results reported in PubChem BioAssay (NCI).
About 83,000 compounds went through this panel and 20% of them were active in at least one assay; those are over-represented in the sample as a whole.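 Testing used 96-well plates and a 48-hour single-concentration exposure. Example: -40 means 40% of the starting cells died.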 The source made the active and inactive calls. Rule for the calls: active = growth percent below 10; inactive = the rest.

Tested on: HL-60(TB) leukemia
Assay: NCI-60 one-dose screen, 48 h (100 = growth as untreated, 0 = no growth, -100 = all killed)
Conditions: 10 µM unless noted

SMILES | growth
COc1cc2c(cc1OCCCN1Cc3ccc(OCCCCC(=O)N4CCC(CCN5CCCC5)CC4)cc3C1)N=C(N)C21CCCC1 | 84.9% (inactive)
CCOC(=O)c1cc2cccc(OC)c2oc1=O | 117% (inactive)
Nc1ccc(Br)cc1C(F)(F)F | 90.2% (inactive)
CN(C)CCN1C(=O)c2c(c3c4ccccc4n4c3c3c2c2ccccc2n3C2CC(O)C(O)C4(C)O2)C1=O (stereo not given) | 32.5% (inactive)
CC(C)C[C@H](NC(=O)Cn1ccc2ccccc2c1=O)B(O)O | 27.9% (inactive)
NC(=S)N/N=C/c1ncccc1O | -23.2% (active)
CN=C(N)N/N=C(\c1ccccc1)c1ccc(Br)cc1 | -52.5% (active)
CC(=O)C(C)Cc1cc2c(cc1C)C(C)(C)CCC2(C)C (stereo not given) | 101% (inactive)
Cc1ccc2c(c1)C(C)Cc1c(N(C)C)ncnc1N2C (stereo not given) | -5.91% (active)
O=C(Nc1ccc2[nH]ncc2c1)c1csc(Nc2ccccc2)n1 | 9.35% (active)
COc1cc(/C=C2\COc3ccc(-c4ccccc4)cc3C2=O)cc(OC)c1 | 42.9% (inactive)
CN1CCN(Cc2ccc(NC(=O)c3cncc(C#Cc4c(N)ncc5ccc(C#N)cc45)c3)cc2C(F)(F)F)CC1 | 9.71% (active)
COc1ccc2nc3cc(Cl)ccc3c(NCCNCC(O)CO)c2c1 (stereo not given) | 15.6% (inactive)
CCN(CC)CC#CCOC(=O)[C@]1(C)CCC[C@]2(C)[C@H]3C[C@H]4C(C(C)C)=C[C@]3(CC[C@H]21)[C@@H]1C(=O)CCC(=O)[C@@H]14 | -36.3% (active)
O=C(/C=C/c1sc(Cl)nc1Cl)c1ccc(F)cc1 | 61.2% (inactive)
COc1cc(C(=O)c2cc(C)c3[nH]c4ccc(C)cc4c3c2C)cc(OC)c1OC | -2.6% (active)
Cn1cc(-c2noc(-c3cn(C)c4ncc(F)cc34)n2)c2cc(Br)ccc21 | 93.8% (inactive)
CN1CCN(CCNC(=O)c2cccc(CN3c4cccc5c4C(=Cc4cccnc43)N(C)C5=O)c2)CC1 | -6.25% (active)
COc1ccc(/C(C)=N/NC(=O)CSc2nc3ccccc3c(=O)n2CCc2ccc(S(N)(=O)=O)cc2)cc1 | 76.7% (inactive)
C/C=C(/C)n1cnc2c(Nc3ccccn3)nc(Cl)nc21 | 107% (inactive)

SMILES | growth
COc1cccc(/C=C/C(=O)c2c(C)nc3ccccc3c2/C=C/c2ccccc2)c1OC | 13.6% (inactive)
O=C(Nc1ccc(F)cc1)Nc1ccc(CCO)cc1 | 101% (inactive)
C=C1C(=O)O[C@H]2[C@H]1CC/C(COC(=O)c1cn(C)c3ccccc13)=C\CC[C@@]1(C)O[C@@H]21 | 2.98% (active)
O=C(CCCCCCN1CC(=O)N2[C@H](c3ccc(Cl)cc3)c3[nH]c4ccccc4c3C[C@@H]2C1=O)NO | 1.54% (active)
N=c1ccn2c(n1)O[C@@H]1[C@@H](O)[C@H](CO)O[C@@H]12 | 84% (inactive)
Cc1ccc(Nc2ncnc3c2sc2ncccc23)cc1 | 71.2% (inactive)
O=C(Nc1cc(Cl)cc(Cl)c1)Oc1c(Cl)c(Cl)c(Cl)c(Cl)c1Cl | 60.9% (inactive)
CCCS(=O)(=O)Nc1ccc(F)c(C(=O)c2c[nH]c3ncc(-c4ccc(OCCCC5CCCCN5)nc4)cc23)c1F (stereo not given) | 97.4% (inactive)
Nc1ccc(-c2ccncc2)cc1NC(=O)N1CCCC1 | 120% (inactive)
Cn1cc(-c2csc(-c3cn(CCOC(N)=O)c4ccccc34)n2)c2cccnc21 | 86.9% (inactive)
CC(C)=CCC[C@](C)(O)C1CC[C@]2(C)[C@@H]1CC[C@@H]1[C@@]3(C)CC/C(=N\OCCC#N)C(C)(C)[C@@H]3CC[C@]12C (stereo not given in full) | 69.3% (inactive)
NNC(=O)Cc1ccccc1 | 73.1% (inactive)
NCCCN(CCCN)CCCNCc1c2ccccc2c(CNCCCN(CCCN)CCCN)c2ccccc12 | 100% (inactive)
CC(=O)OCc1cc(-c2nc3ccccc3[nH]c2=O)nn1-c1ccc(Cl)cc1 | 84.5% (inactive)
CN1CCN(c2c(F)cc(NC3=C(Cl)C(=O)c4ncccc4C3=O)cc2F)CC1 | -24.7% (active)
CC(=O)c1cc2c(N)c(C(=O)Nc3cccc4c3OCCO4)sc2nc1C | 86.8% (inactive)
C=C1C(=O)O[C@H]2[C@H]1CC/C(COC(=O)CSCC(=O)OC/C1=C/CC[C@@]3(C)O[C@H]3[C@H]3OC(=O)C(=C)[C@@H]3CC1)=C\CC[C@@]1(C)O[C@@H]21 | -42% (active)
COc1cc(-c2nc3ccccc3[nH]2)ccc1OCc1nnc(-c2ccc(Br)cc2)o1 | 84.2% (inactive)
Cc1ccc(-c2csc(NC(=O)N3CCN(c4cc5c(cc4F)c(=O)c(C(=O)O)cn5C4CC4)CC3)n2)cc1 | -15.5% (active)
CC(C)(Sc1cc(C(C)(C)C)c(O)c(C(C)(C)C)c1)Sc1cc(C(C)(C)C)c(OC(=O)CCC(=O)O)c(C(C)(C)C)c1 | 56.1% (inactive)
